From PubChem BioAssay AID652141 (The Scripps Research Institute Molecular Screening Center, 2013)
Out of some 5,600 compounds screened, about 4,500 (80%) were called active. Rule as the data show it: active = inhibition above about 10%; inactive = the rest. So high a share suggests a set chosen from earlier hits. The list is a sample of the results.

Assay: GDH-TPI coupling enzyme inhibitors, artefact control for M. tuberculosis FBA inhibitor project, biochemical, fluorescence, high throughput (AID 652141)
Settings: GDH-TPI coupled enzyme counterscreen, at 1 µM, hits give high values

Compound	inhibition
O=C(c1cc(-c2ccco2)nc2ccccc12)N(Cc1nnc(-c2ccc(Cl)cc2)o1)C1CC1	72.7% (active)
O=C(NCc1cccc(Cl)c1)C1=CC=CN2CCS(=O)(=O)N=C12	-4.53% (inactive)
COc1cccc(NC(=O)CN(C)C(=O)/C=C/c2cc(OC)ccc2OC)c1	82.6% (active)
O=C(CN1C(=O)c2cccc3cccc(c23)C1=O)N1CCCCC1	53.9% (active)
Cc1ccc(C2Nc3cccc4cccc(c34)N2)cc1	137% (active)
CCOC(=O)Cc1c(C)nc2c(C#N)c(C)nn2c1C	39.1% (active)
CN(CCc1ccccn1)S(=O)(=O)c1ccc2c3c(cccc13)C(=O)N2	103% (active)
Cc1cccc2c1-c1sc(C(=O)NCCCN3CCc4ccccc4C3)cc1CO2	-4.07% (inactive)
C=CCc1c(C)nc2cc(-c3ccccc3)[nH]n2c1=O	49.2% (active)
Cc1cccc(NC(=O)c2sc3nc(N4CCOCC4)c4c(c3c2N)CCCC4)c1	77% (active)
C=CCNC(=O)c1ccc2c3n(nc2c1)-c1ccc(C)cc1CO3	160% (active)
COc1cc(C(F)(F)F)nc2c(Br)c(C(C)(C)C)nn12	47.7% (active)
COc1ccc2[nH]c3ccc(OC)cc3c2c1	198% (active)
CC(C)(C)C(=O)Nc1cccc(-c2ccc[nH]2)n1	71% (active)
Cc1nc2ccc(NC(=O)N3CCC(c4ccccc4)C3)cc2nc1C (centres undefined)	70.1% (active)
COc1ccc2c3c(c(=O)oc2c1OCC(=O)C(C)(C)C)CCCC3	51% (active)
CC(=O)N1C(=O)/C(=C2\SC(=S)N(NC(=O)c3ccc(O)cc3)C2=O)c2ccccc21	-2.52% (inactive)
CN1CCc2c(sc3c2c(NCc2ccco2)nc2nnnn23)C1	183% (active)
COC(=O)c1cc(-c2cccs2)nc2ccccc12	96.2% (active)
Cc1nc2c(-c3ccccc3)c(C)[nH]n2c(=O)c1Cl	81.2% (active)
O=C(Nc1ccc2nccnc2c1)c1ccco1	515% [above what the read-out allows, likely interference] (active)
COC(=O)CSc1nc(C)c2ccc(OC)cc2n1	-4.3% (inactive)
COc1cccc(NC(=O)CN(C)CC(=O)Nc2ccc3c(c2)CCC3)c1	73.6% (active)
Cc1ccc(-c2nc3ccccc3[nH]c2=O)cc1	61.1% (active)

Compound	inhibition
CCC(=O)Nc1ccc2nn(-c3ccc(F)cc3)nc2c1	70% (active)
O=C(NCCN1CCN(Cc2ccccc2)CC1)c1cc2c(=O)[nH]c3ccccc3c2s1	125% (active)
CCOc1ccccc1C1CC(c2ccccc2)Nc2nc(N)nn21 (centres undefined)	132% (active)
O=C1C(=O)N(c2ccccc2)C(c2ccccc2)C1c1ccccc1 (centres undefined)	0.69% (inactive)
CCOC(=O)c1c(-c2ccccc2)oc2ccc(OCC(N)=O)cc12	126% (active)
Cc1cc(C)c(-c2c(O)c3ccccc3n(C)c2=O)c(C)c1	61.1% (active)
COc1ccc(-c2nc3cc(C)ccn3c2NC2CCCCC2)cc1SC1CCCCC1	41.2% (active)
Cc1cc(C)c2nc(-c3ccco3)cc(C(=O)O)c2c1	2.96% (inactive)
CC1(C(=O)NCc2ccc(F)c(F)c2)Cc2c(-c3ccc4c(c3)OCO4)ccnc2O1 (centres undefined)	108% (active)
Cc1coc2c1c(C)cc1oc(=O)c(CC(=O)NCC(=O)N[C@H](C(=O)O)C(C)C)c(C)c12	49.8% (active)
CC(C)c1nc(N2CCOCC2)c(C#N)c2c1COC(C)(C)C2	32.5% (active)
CCC1C(=O)c2ccccc2N(C)C1=O (centres undefined)	-6.39% (inactive)
CCOC(=O)c1cc2cc(C)ccc2[nH]1	42.5% (active)
CCc1cc(=O)oc2c(C)c(OCC(=O)N3CC[C@@]4(O)CCCC[C@H]4C3)ccc12	99.4% (active)
Oc1ccccc1C1=NN(c2ccccc2)C(c2ccccc2)C1 (centres undefined)	84% (active)
CCOc1c2ccc(C(=O)NCc3ccc(OC(F)(F)F)cc3)cc2nn1C	79.5% (active)
CC(C)C1Nc2c(C(=O)O)cccc2C(Nc2ccccc2C(=O)O)C1(C)C (centres undefined)	87.3% (active)
O=C1NC(c2cccc(Cl)c2)Nc2ccccc21 (centres undefined)	84.8% (active)
COCCN(CCOC)c1nc(N)c2c(N)nc3c(c2c1C#N)CC(=O)N3Cc1ccc(Cl)cc1	79% (active)
Cc1ccc(NC(=O)CN(C)C(=O)COC(=O)c2nccnc2N)cc1	-3.67% (inactive)
O=C(Nc1nncs1)c1ccccc1NS(=O)(=O)c1cccs1	115% (active)
Cc1ccsc1C(=O)N[C@@H](C)c1nnc2ccccn12	110% (active)
C=CCn1cc(-c2cccc(C(F)(F)F)c2)cc(C#N)c1=O	-2.28% (inactive)
Cc1nn(-c2ccccc2)nc1C(=O)OCC(=O)N1CCCCC1C (centres undefined)	-3.64% (inactive)

Compound	inhibition
CC1(C)Cc2c(C#N)c(SCc3nc4ccccc4[nH]3)nc(N3CCOCC3)c2CO1	-4.7% (inactive)
Nc1ccccc1C(=O)NC1CCCCNC1=O (centres undefined)	141% (active)
O=C(NCCCN1CCOCC1)c1cnn2c(-c3ccccc3)cc(-c3ccccc3)nc12	79.2% (active)
COCCCNC(=S)NCCNc1nc2cc(C)c(C)cc2cc1C#N	60.5% (active)
COCc1cc(=O)[nH]c2cc(NC(=O)C(F)(F)F)c(C)cc12	67.2% (active)
O=C(O)c1cccnc1Sc1ncnc2sc3c(c12)CCC3	47.7% (active)
O=C(Nc1cccc2ccccc12)N1CCN(Cc2ccc3c(c2)OCO3)CC1	34.8% (active)
CC(C)(C)NC(=O)COc1ccc(CNc2ccc3[nH]c(=O)[nH]c3c2)cc1	2.64% (inactive)
CN1C(=O)c2ccc(NC(=O)C3CCCCC3)cc2C1=O	-2.4% (inactive)
COc1ccc(NC(=O)N2CCC(Cc3ccccc3)CC2)cc1	23.6% (active)
Cn1cc(-c2ccccc2)cc(C#N)c1=O	79.8% (active)
CC(=O)N1CCN(C(=O)c2cc(-c3ccc(Cl)s3)nc3ccccc23)CC1	-3.53% (inactive)
CC(C)Cn1c(N)c(C(=O)NCc2cccs2)c2nc3ccccc3nc21	29.6% (active)
COc1ccc(NC(=O)CN(C)C(=O)c2cc(-c3ccc(C)o3)nc3ccccc23)cc1	61.4% (active)
COCCNc1nc(-n2nc(C)cc2C)nc2sc3c(c12)CCCC3	97.7% (active)
CCSc1nnc(-c2cc3c(s2)-c2ccccc2CC3)o1	53.8% (active)
CCOC(=O)c1c(-c2ccccc2)oc2ccc(OC(=O)N(C)C)cc12	164% (active)
Cc1ccc(Cn2c(C)nc3c(c2=O)c2nc4ccccc4nc2n3Cc2ccco2)cc1	48.7% (active)
Cc1c(CCC(=O)O)c(=O)oc2cc(OCc3ccc(Br)cc3)ccc12	1.56% (inactive)
COC(=O)c1noc(C)c1-c1ccnn1C(=O)c1ccc(Cl)cc1	38.9% (active)
CCCS(=O)(=O)Nc1c(C(=O)O)[nH]c2ccccc12	48.1% (active)
COc1ccc2c(c1)cc1n2CCN=C1NN	89.8% (active)
CC1=CC2=NC(=O)CC(C)(C(=O)N(CC(=O)NC(C)(C)C)Cc3ccccc3)N2C=C1 (centres undefined)	4.57% (inactive)
CCC(C)N(C(=O)COC(=O)C1C(C(=O)OC)=C(C)NC(C)=C1C(=O)OC)C1CCS(=O)(=O)C1 (centres undefined)	111% (active)

Compound	inhibition
O=C(NCCN1CCOCC1)c1cc(-c2cccs2)nc2ccccc12	-3.18% (inactive)
Cc1ccc(-n2c(=O)c(C#N)cc3c(=O)n4ccccc4nc32)cc1C	19.5% (active)
COc1ccc(-n2cc(CN(C)Cc3n[nH]c(=O)[nH]3)c(-c3cccc(F)c3)n2)cc1	37.4% (active)
COc1ccc2[nH]c3c(=O)n(Cc4ccco4)cnc3c2c1	-2.61% (inactive)
C[C@H](O)[C@@H]1C(=O)N2CCc3c([nH]c4ccccc34)[C@@H]2C[C@@H]1N(C)C(=O)Nc1ccc(F)cc1	182% (active)
CCOc1ccc2nc(Nc3nc4ccc(NC(C)=O)cc4s3)sc2c1	13.8% (active)
CNc1nc(-c2ccccc2)cc(-c2ccccc2)n1	73.9% (active)
Cc1ccc2nc(-c3ccco3)c(Cc3cccc(Cl)c3)n2c1	63.6% (active)
Cc1ccc(S(=O)(=O)N2CCN(C(=O)CSc3cc(C)ccc3C)CC2)c(C)c1	108% (active)
O=C(CCc1ccccc1)Nc1cccc(-c2nnc(-c3ccco3)o2)c1	69.8% (active)
COC(=O)c1c(C)c(C)nc(N)c1C#N	49.5% (active)
CC(OC(=O)c1ccccc1NCCO)C(=O)Nc1ccnn1C(C)C (centres undefined)	83.3% (active)
O=C(c1cc(-c2ccc(Cl)s2)nc2ccccc12)N1CCOCC1	83% (active)
C#Cc1cc(N2CCN(C(=O)c3ccoc3)CC2)n2nc(-c3cccc(Cl)c3)cc2n1	73.9% (active)
CCOc1c2ccc(C(=O)NC3CCCc4ccccc43)cc2nn1CC (centres undefined)	7.23% (inactive)
Cc1ccc2nc(/C(C#N)=C\c3ccc(OC(=O)c4cccs4)cc3)[nH]c2c1	39% (active)
Cn1nc(-c2ccc(Cl)cc2)c2cc(C(=O)NCc3ccco3)sc21	33.3% (active)
COc1cccc2[nH]c(C(=O)NCCc3ccccc3)cc12	961% [above what the read-out allows, likely interference] (active)
COc1ccccc1-c1oc2ccccc2c1C#CCCCCO	145% (active)
CN(C)c1ccc(/C=N/NC(=O)C(O)c2ccc(Br)cc2)cc1 (centres undefined)	64% (active)
CC(C)CN1CCNC(=O)C1CC(=O)N(C)CC1CCOCC1 (centres undefined)	106% (active)
Cc1nc(NCCN)c(C#N)c2c1COC(C)(C)C2	76.9% (active)
